Reference: paper PMC5540273 (PLoS ONE, 2017)

These molecules were tested on TGFBR1.
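Further: kd values determined as follow-up on hits from a single-replicate KINOMEscan panel screen.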

Q: For `N#Cc1ccc(-c2cc(-c3c[nH]nc3-c3ccccn3)ccn2)cc1` [GW693028], which Kd is on record?
A: Its Kd is 150 nM.

Q: `c1ccc(-c2n[nH]cc2-c2ccnc3ccccc23)nc1` [GW271431] was tested. Which Kd did it give?
A: The Kd was 110 nM.

Q: How did the Kd turn out when `O=C(c1ccc(-c2cc(-c3c[nH]nc3-c3ccccn3)ccn2)cc1)N1CCOCC1` [GW812171] was run?
A: The Kd was 180 nM.

What follows are molecules tested on T1, VPS34.
T1 construct: gene PIK3C3

Q: How did the Kd turn out when `Cc1cn2c(=O)cc(N3CCOCC3)nc2n1Cc1cccc(Cl)c1Cl` [GSK2334006] was run?
A: The Kd was 2.2 nM.

Q: How did the Kd turn out when `N#Cc1c(N2CCOCC2)sc(-c2ccn[nH]2)c1-c1ccc(Cl)cc1` was run?
A: Its Kd is 58 nM.

Q: Which Kd does the source give for `O=c1cc(N2CCOCC2)nc2n(Cc3cccc(Cl)c3Cl)c(C3CC3)nn12` [GSK2358994] here?
A: Its Kd is 0.39 nM.

Q: How did the Kd turn out when `Cc1cccc(Cn2ccn3c(=O)cc(N4CCOCC4)nc23)c1` [GSK2297542] was run?
A: The Kd was 75 nM.

Q: `O=c1cc(N2CCOCC2)nc2n(Cc3cccc(C(F)(F)F)c3)ccn12` [GSK2297543] was tested. Which Kd did it give?
A: Its Kd is 130 nM.

Q: For `NS(=O)(=O)c1cccc(-c2ccc3ncc(N4CCOCC4)nc3c2)c1` [GSK1535721], which Kd is on record?
A: Its Kd is over 10000 nM.

Q: Which Kd does the source give for `O=c1cc(N2CCOCC2)nc2n(Cc3cccc4ccccc34)ccn12` [GSK2333389] here?
A: Its Kd is 60 nM.

Q: How did the Kd turn out when `O=c1cc(N2CCOCC2)nc2n(Cc3cccc(F)c3)ccn12` [GSK2297430] was run?
A: Its Kd is 33 nM.

What follows are molecules tested on VRK2.

Q: Which Kd does the source give for `CN(C(=O)c1ccc(-c2cc(-c3c[nH]nc3-c3ccccn3)ccn2)cc1)C1CCOCC1` [GW810083] here?
A: The Kd was over 10000 nM.

Q: For `CC(C)(C)n1cnc2c(N)ncnc21` [SKF-97359], which Kd is on record?
A: Its Kd is over 10000 nM.

Q: How did the Kd turn out when `COc1ccc(Nc2nccc(N3CCC(NC(=O)Nc4cccc(C(C)=O)c4)C3)n2)cc1` (centres unmarked) [GSK1379731] was run?
A: Its Kd is over 10000 nM.
